Sampled rows, rich in hits. Any-hit rate of the full collection: about 8.7%.
G9a block = blocks human histone lysine methyltransferase G9a; Q96KQ7; G9a H3K9 monomethylation, AlphaScreen, 2 h; Potency, µM (doses to about 102 µM), inactives show at the highest dose activity, negative = inhibition, actives largely listed as inhibitors; 350,000 tested, 8.8% active; further: on the % scale 0 is the no-effect control and ±100 the full control effect; nearly all actives have a fitted effect of over 75% in size
Target sequence (Q96KQ7 913-1193 limits assumed): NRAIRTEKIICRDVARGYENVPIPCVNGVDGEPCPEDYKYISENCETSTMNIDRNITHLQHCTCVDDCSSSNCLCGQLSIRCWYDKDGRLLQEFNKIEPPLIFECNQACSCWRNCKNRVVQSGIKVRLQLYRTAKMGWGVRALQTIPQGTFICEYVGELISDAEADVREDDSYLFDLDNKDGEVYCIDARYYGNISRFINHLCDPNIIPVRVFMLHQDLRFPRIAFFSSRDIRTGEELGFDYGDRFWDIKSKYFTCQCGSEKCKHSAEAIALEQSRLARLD
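Readings reflect AlphaScreen signal from monomethyl-H3K9 antibody detection. HMT at 20 nM; substrate b-H3K9 500 nM; cofactor SAM 20 uM; 2 h RT reaction; compounds tested as titrations in qHTS with 15 min preincubation.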
HP1b chromo inh = blocks HP1-beta chromodomain binding to methylated histone tails. 390,000 tested, 0.56% active. Potency, µM (highest dose often 114 µM), without a hit: at the top dose activity change, negative = inhibition, usual class: inhibitors. P83916. AlphaScreen HP1-beta / biotin-H3K9me3 peptide binding; further: nearly all actives have a fitted effect of over 70% in size
Target sequence (P83916 whole entry, looked up): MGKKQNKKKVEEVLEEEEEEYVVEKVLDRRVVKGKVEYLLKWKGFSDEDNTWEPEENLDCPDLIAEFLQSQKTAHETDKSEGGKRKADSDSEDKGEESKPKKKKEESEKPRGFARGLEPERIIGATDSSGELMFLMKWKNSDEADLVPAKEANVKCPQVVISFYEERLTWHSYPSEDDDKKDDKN
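HP1-beta protein (50 nM final) preincubated 30 min at room temperature with biotinylated H3(1-18)K9me3 peptide (50 nM) in PBS pH 7.4, 0.01% Tween-20, then compound added for 30 min. AlphaScreen streptavidin donor/nickel chelate acceptor beads (10 ug/mL final), 30 min dark, luminescence read.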
12-LOX inh = inhibitors of human 12S-lipoxygenase ALOX12; Potency, µM (top dose mostly 108 µM), inactives show at the highest dose activity change, negative = inhibition, hits mostly inhibitors; purified 12hLO, xylenol orange hydroperoxide absorbance; 580,000 tested, 1.1% active; AID 1671190; P18054; further: on the % scale 0 is the no-effect control and ±100 the full control effect
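Purified human 12hLO (150 nM final) in 25 mM Hepes, 0.01% Triton X-100, pH 7.0 was preincubated 15 min at room temperature with compound. Then 40 uM arachidonic acid was added, 30 min. Hydroperoxide was read by Fe-XO absorbance ratio 573/405 nm.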
JMJD2A Tudor = JMJD2A Tudor domain (human) inhibition. O75164. AlphaScreen JMJD2A-Tudor / H3K4me3 peptide binding. AID 504339. 390,000 tested, 4.4% active. Potency, µM (series often up to 114 µM), without a hit: top-dose activity change, negative = inhibition, most hits filed as inhibitors; further: on the % scale 0 is the no-effect control and ±100 the full control effect; nearly all actives have a fitted effect of over 50% in size
BAZ2B block = BAZ2B (human) inhibition. Q9UIF8. 360,000 tested, 4.4% active. AID 504333. AlphaScreen BAZ2B-H3K14Ac peptide displacement. Potency, µM (highest dose often 114 µM), for the others: top-dose activity change, negative = inhibition, actives largely listed as inhibitors; further: on the % scale 0 is the no-effect control and ±100 the full control effect; nearly all actives have a fitted effect of over 60% in size
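Protein-peptide AlphaScreen: BAZ2B 50 nM, b-H3K14Ac 50 nM, 1x PBS pH 7.4 + 0.01% Tween-20. Preincubation 30 min RT; cpd 30 min RT (top 110 uM); beads 20 min RT, light-protected.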
Sfp PPTase inh = blocks B. subtilis Sfp PPTase activity; 310,000 tested, 3.5% active; Q9F4F7; Biochemical Sfp PPTase activity, qHTS; AID 1490; Potency, µM, for inactives: largest response in the series, negative = inhibition, most hits filed as inhibitors;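 further: the enzyme is Sfp with the accession as filed and its product quenches rhodamine fluorescence; 0% = enzyme reaction without inhibitor and -100% = no enzyme wells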
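After 15 min at room temperature with compound, 15 nM Sfp received 5 uM rhodamine-CoA plus 12.5 uM BHQ-2-ybbR (50 mM Hepes pH 7.6, 10 mM MgCl2). Rate came from the fluorescence difference over 30 min, ex 525/em 598 nm.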
An asterisk follows results filed as active; u = inconclusive; x = no result shown; [ ] = remark or other dose. The call rests on the fitted dose curve; in most records, active means well fitted curve in the direction sought with a large enough effect; inconclusive means small, poorly fitted or top-dose-only effect, or another doubt; inactive means no such curve, though single readings can be large; an effect the other way counts as inactive or inconclusive. Potency means the concentration at half of the fitted maximal effect.

SMILES | G9a block | HP1b chromo inh | 12-LOX inh | JMJD2A Tudor | BAZ2B block | Sfp PPTase inh
O=C1C2CCCN2C(c2ccccc2)N1c1ccc(F)cc1 (stereo unspecified) | -21% | 67% | 1% | -2% | -3% | -5%
[O-]/C(=C(\C(=S)Nc1ccc(SC(F)F)cc1)[n+]1ccccc1)c1cc(Cl)ccc1Cl | 35µM* | -18% | u | u | u | 7%
COc1ccc(-c2[nH]nc3c2C(c2ccc4c(c2)OCO4)CC(=O)O3)cc1 (stereo unspecified) | x | x | 45µM* | x | x | x
O=C(N/N=C/C1=C(N2CCOCC2)C(=C\c2ccccc2)/CC1)Nc1ccccc1 | -8%[59 µM] | 28% | 4% | -4% | 5% | 1%
COCCn1nnnc1C(c1ccccc1)N1CCN(c2ccccc2)CC1 (stereo unspecified) | u | 13% | u | u | 50µM* | 21%
O=c1c2cc(F)ccc2sn1-c1ccc(F)cc1 | 7%[0.501 µM] | -4% | x | 20µM* | 10µM* | x
Cc1ccc2c(COC(=O)COc3ccc(Br)cc3)cc(=O)oc2c1 | x | x | 5% | x | x | x
COc1ccc(C)cc1-n1c(SCC(=O)Nc2cc(C)on2)nc2ccccc2c1=O | 3% | 26% | 4% | -21% | -26% | 10%
Cc1cccc([S+](=O)([O-])N2CCC3(CC2)OCCN(CC2CC2)C3=O)c1 | x | x | 6%[176 µM] | x | x | x
CCN(CC)c1ccc(N=Cc2ccccc2[N+](=O)[O-])cc1 | 8.9µM* | 8.9µM* | u | 8.9µM* | 3.2µM* | 50µM*
Cc1ccc(Cl)cc1NC(=S)NCCSc1ccc(Cl)cc1 | x | x | 35µM* | x | x | x
CCSc1nnc(-c2cnn(-c3ccccc3)c2-n2cccc2)n1C | u | 15% | 0% | 12% | 15% | -21%
COc1cc2c(cc1OC)CN(CC(=O)Nc1ccc(C)cc1)CC2 | u | 26% | u | -17% | -36% | 23%
COC(=O)c1ccc(O)c(Br)c1 | x | x | 24% | x | x | x
Cc1ccc(-n2cc(CN3CCCCC3C(N)=O)c(-c3cccc(C)c3)n2)cc1 (stereo unspecified) | x | x | -3% | x | x | x
COc1ccc(/C=C2\SC(N3CCCCC3)=NC2=O)cc1OC | 21% | -22% | 0% | -25% | 3% | 17%
CCOC(=O)CNC(=O)CSc1ccc2nnc(-c3ccc(F)cc3)n2n1 | 32µM* | 50% | u | 12% | 1% | 0%
CN(Cc1ccc(Br)cc1)C(=O)c1ccc(NS(C)(=O)=O)cc1 | x | x | -2% | x | x | x
CC(=O)Nc1ccc(NC(=O)Nc2cccc(Cl)c2)cc1 | 0% | 16% | 8% | -9% | 5% | 9%
COc1ccc(Cn2c(=O)[nH]c3cc(C(=O)NCCCN4CCCCC4)ccc3c2=O)cc1 | -7%[2.33 µM] | 30% | -1% | -11% | 1% | 8%
Cn1c(=O)c2c(nc(N3CCN(c4cccc(Cl)c4)CC3)n2Cc2ccc(F)cc2)n(C)c1=O | x | x | -14% | x | x | x
Cc1cccc(C(=O)OCC(=O)NCc2ccco2)c1 | -7%[59 µM] | -26% | -29% | u | u | x
CC1CN(C(=O)COC(=O)c2ccc(O)cc2)CC(C)O1 (stereo unspecified) | 17% | 3% | -16% | -10% | 6% | 4%
CNCC(=O)NC1CCCN(c2ccc(C(F)(F)F)cn2)C1 (stereo unspecified) | x | x | 5% | x | x | x
O=C(O)CCc1ccc(-c2ccc(Br)cc2)n1CC(=O)O | u | 9% | u | -25% | u | -34%
SMILES | G9a block | HP1b chromo inh | 12-LOX inh | JMJD2A Tudor | BAZ2B block | Sfp PPTase inh
CCOc1ccc(Nc2ccc([N+](=O)[O-])c3nonc23)cc1 | 25µM* | 13µM* | 102% | 35µM* | 14µM* | -19%
Cc1cc(NC(=O)CCCC(=O)NCc2ccccc2)no1 | -5% | 10% | 7% | -1% | -22% | 4%
COc1ccc(Br)cc1C(=O)NC(=S)Nc1ccc(CN2CCOCC2)cc1 | -8%[0.0925 µM] | -1% | -8% | u | 25µM* | u
O=C(NCCCn1ccnc1)C1CCCN(c2nc(-c3ccccc3)nc3c2CCC3)C1 (stereo unspecified) | x | x | 95% | x | x | x
C=CCC1Cc2c(cccc2[N+](=O)[O-])C(CC=C)N1 (stereo unspecified) | 50µM* | -3% | u | u | u | 2%
NC(=O)C(Sc1ccccc1F)c1ccccc1 (stereo unspecified) | x | x | 22% | x | x | x
CCOC(=O)c1ccc(NC(=S)NNC(=O)C2(C)CC2(Cl)Cl)cc1 (stereo unspecified) | 10µM* | -2% | 267% | -18% | 11% | -6%
c1ccc(-c2cnc(CSc3ncnc4sccc34)o2)cc1 | 14µM* | 89% | u | -1% | 5% | 50µM*
CN(C)c1ccc(CNC(=O)C2CCN(S(=O)(=O)c3ccc4c(c3)CCCC(=O)N4)CC2)cc1 | 45µM* | 3% | 8% | u | u | 2%
COc1cc2cnc(-c3ccccc3)c(-c3cccc(C(F)(F)F)c3)c2cc1OC | 5%[0.501 µM] | 19% | u | -34% | 56µM* | x
COc1ccc(C(=O)O)cc1NC(=S)NC(=O)/C=C/c1ccc(C(C)C)cc1 | u | 6% | 0% | 79µM* | 50µM* | -23%
CC(=O)c1ccc(OCc2coc(-c3cccc(F)c3)n2)cc1 | x | x | 45µM* | x | x | x
COc1cc(/C=N/Nc2nc(-c3ccc(S(=O)(=O)N(C)C)cc3)cs2)ccc1O | 14µM* | 1% | 0% | -24% | -33% | 79µM*
Cc1ccc(NC(=O)CCC2CCCCC2)c(NC(=O)c2ccco2)c1 | x | x | 3.5µM* | x | x | x
O=C(COC(=O)c1c[nH]c(=O)[nH]c1=O)Nc1ccccc1 | -1% | 43% | -9% | 10% | -28% | 25%
CCCC(=O)Nc1ccc2c(c1)nc(CN1CCN(C(=O)OCC)CC1)n2C(C)C | -19%[59 µM] | 41% | 0% | -13% | -36% | x
Cc1ccc(NNC(=O)c2ccno2)c(C)c1 | 0.79µM* | 49% | -30% | -17% | -1% | -9%
CN(C)c1cccc2c(S(=O)(=O)Nc3ccccn3)cccc12 | 7%[12.7 µM] | 28% | 0% | 3% | 11% | 3%
Cc1cc(C(=O)OCC(=O)Nc2ccccc2Oc2ccccc2)c2ccccc2n1 | x | x | 5% | x | x | x
CC(C)CC(=O)Nc1cc(C(C)(C)C)ccc1O | x | x | -47% | x | x | x

High-throughput results as filed in PubChem BioAssay.
